Source: PubChem BioAssay (National Center for Advancing Translational Sciences (NCATS))
A selection: hits, their analogues and other compounds. The true share with any hit is near 8.5%.
GoLoco inh red: inhibitors of human Gai1-RGS12 GoLoco interaction (red fluorophore); P63096; Gai1:RGS12 GoLoco peptide FP, rhodamine, 10 min; Potency, µM (highest dose often 61.6 µM), for the others: top-dose activity, negative = inhibition, hits mostly inhibitors; AID 880; 230,000 compounds, 0.44% hits; active means well fitted inhibition curve with a large enough effect, not every such curve was filed as active; inactive means no such curve, though single readings can be large or run the other way; further: potency means the concentration at half of the fitted maximal effect; nearly all actives have a fitted effect of over 30% in size
Sfp inh: Sfp phosphopantetheinyl transferase inhibition; Q9F4F7; Biochemical Sfp PPTase activity, qHTS; Potency, µM, for the others: largest response in the series, negative = inhibition, actives largely listed as inhibitors; 310,000 compounds, 3.5% hits; active means well fitted curve in the direction sought with a large enough effect; inconclusive means small, poorly fitted or top-dose-only effect, or another doubt; inactive means no such curve, though single readings can be large; an effect the other way counts as inactive or inconclusive;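 further: the enzyme is Sfp with the accession as filed and its product quenches rhodamine fluorescence; potency means the concentration at half of the fitted maximal effect; 0% = enzyme reaction without inhibitor and -100% = no enzyme wells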
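Buffer: 50 mM Hepes-Na pH 7.6, 10 mM MgCl2, 0.01% Nonidet P-40, 0.01% BSA. Enzyme 15 nM, pre-exposed to compound 15 min; substrates then added and fluorescence change tracked over 30 min.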
FBPA coupling cs: coupling enzyme interference in Giardia aldolase counter-screen | 290,000 compounds, 0.67% hits | AID 2472 | activity change, negative = inhibition, % at 58.2 µM, hits read low | coupling enzyme system counterscreen, AmpLite Red fluorescence; in the data active means activity change below about -30%
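Counterscreen lacking aldolase: glyceraldehyde-3-phosphate coupling-enzyme reagent preincubated 10 min at RT with compound (at 57.5 uM final), then substrate/coupling system with AmpLite Red added; fluorescence read at 525/598 nm after 20 min RT.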
KDM4E inh: blocks human JMJD2E demethylase activity | B2RXH2 | JMJD2E catalytic domain, FDH-coupled NADH fluorescence (FDH is formaldehyde dehydrogenase) | Potency, µM (doses to about 57.1 µM), for inactives: at the top dose activity change, negative = inhibition, actives largely listed as inhibitors | 230,000 compounds, 1.6% hits | AID 2147;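 further: potency means the concentration at half of the fitted maximal effect; 0% = wells with enzyme and -100% = buffer wells without enzyme; nearly all actives have a fitted effect of over 50% in size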
Target sequence (B2RXH2 1-337 limits assumed): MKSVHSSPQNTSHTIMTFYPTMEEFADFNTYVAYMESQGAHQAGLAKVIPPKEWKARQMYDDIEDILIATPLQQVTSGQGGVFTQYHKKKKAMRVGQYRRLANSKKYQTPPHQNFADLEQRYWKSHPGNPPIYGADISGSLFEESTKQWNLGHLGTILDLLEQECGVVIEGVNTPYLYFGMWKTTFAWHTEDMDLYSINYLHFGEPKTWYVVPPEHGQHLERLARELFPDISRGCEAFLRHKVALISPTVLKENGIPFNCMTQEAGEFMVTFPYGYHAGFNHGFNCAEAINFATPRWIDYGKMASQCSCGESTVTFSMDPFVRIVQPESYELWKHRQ
NPSR antag: neuropeptide S receptor (human) antagonism, cAMP. Q6W5P4. Potency, µM (top dose mostly 38.3 µM), for inactives: top-dose activity change, negative = inhibition, usual class: inhibitors. 220,000 compounds, 1% hits. CHO-NPSR cells, cAMP TR-FRET, antagonist mode; active means well fitted curve in the direction sought with a large enough effect; inconclusive means small, poorly fitted or top-dose-only effect, or another doubt; inactive means no such curve, though single readings can be large; an effect the other way counts as inactive or inconclusive; further: potency means the concentration at half of the fitted maximal effect; nearly all actives have a fitted effect of over 50% in size
Target sequence (Q6W5P4 whole entry, looked up): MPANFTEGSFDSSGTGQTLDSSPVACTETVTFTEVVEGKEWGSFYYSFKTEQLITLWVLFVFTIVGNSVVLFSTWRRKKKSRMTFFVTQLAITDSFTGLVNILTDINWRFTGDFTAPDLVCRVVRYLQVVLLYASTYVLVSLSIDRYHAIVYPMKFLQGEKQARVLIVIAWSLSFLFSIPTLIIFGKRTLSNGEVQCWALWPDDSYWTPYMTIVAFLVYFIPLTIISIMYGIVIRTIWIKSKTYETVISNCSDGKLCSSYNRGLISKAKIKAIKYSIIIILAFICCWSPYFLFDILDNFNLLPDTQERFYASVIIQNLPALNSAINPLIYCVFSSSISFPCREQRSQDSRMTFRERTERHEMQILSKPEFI
ALDH1A1 inh: ALDH1A1 (human) enzyme inhibition; AID 1030; P00352; Purified ALDH1A1, NADH fluorescence, propionaldehyde substrate; 220,000 compounds, 7.3% hits; Potency, µM (doses to about 75.3 µM), for inactives: at the highest dose activity, negative = inhibition, hits mostly inhibitors;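 further: potency means the concentration at half of the fitted maximal effect; plate controls were no enzyme wells and a reference inhibitor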
* hit, by the source's call; ? = inconclusive; · = no result given; [ ] = remark or other dose. Unless noted, the call rests on the fitted dose curve; in most records, active means well fitted inhibition curve with a large enough effect (not every such curve was filed as active); inconclusive means small, poorly fitted or top-dose-only effect, or another doubt; inactive means no such curve, though single readings can be large or run the other way. Unless noted, on the % scale 0 is the no-effect control and ±100 the full control effect.

SMILES	GoLoco inh red	Sfp inh	FBPA coupling cs	KDM4E inh	NPSR antag	ALDH1A1 inh
COc1cccc(C(=O)CC2c3c(c(Br)c4c(c3OC)OCO4)CCN2C)c1 (stereo not given)	-2.6%	-24.8%	-2.4	-2.6%	·	7.94µM*
c1ccc(C(c2ccccc2)N2CCN(c3nc4ccccc4n4cnnc34)CC2)cc1	·	-14.1%	-8.6	-4.1%	-7.0%[46.1 µM]	14.1µM*
CN(C)C(=O)COc1ccc2c(-c3ccccc3)cc(=O)oc2c1	·	10.9%	3.2	·	·	·
C=CCn1c(SCC(=O)O)nc2sc(CC)cc2c1=O	-1.8%	-3.9%	20.1	?	-0.3%	?
Oc1cccc(C=Nc2cccc3ccccc23)c1O	·	12.6µM*	-13.9	·	·	·
O=C(c1ccco1)N1CCN(C(c2ccccc2F)c2nnnn2Cc2cccs2)CC1 (stereo not given)	10.1%	-5.4%	6.8	-2.2%	-10.0%[46.1 µM]	17.8µM*
CCc1nc(N2CCN(C(=S)NCCCOC)CC2)c2c3c(sc2n1)CCCC3	·	-1.7%	0.7	·	·	·
CCN(CC(=O)NCc1ccc(F)cc1)S(=O)(=O)c1ccc(C)cc1	·	0.8%	-0.1	·	·	·
O=S(=O)(c1ccccc1)c1ncc(C(F)(F)F)cc1Cl	-1.4%	17.4%	1.8	0.2%	-29.2%	10µM*
Cc1ccc(NNC(=O)c2ccno2)cc1Cl	15.3%	1.0%	-14.1	-25.6%	8.8%	14.1µM*
C/C(=N\NC(=O)c1ccc(CN2CCOCC2)cc1)c1cccc([N+](=O)[O-])c1	2.9%	5.5%	-0.5	5.7%	8.7%	18.9µM*
COc1ccc2nc(SCC(=O)C(C)(C)C)[nH]c2c1	-8.9%	39.8µM*	-0.6	2.6%	-3.0%	·
COc1cccc(CN2CCN(S(=O)(=O)c3ccc(NC(C)=O)cc3)CC2)c1OC	6.3%	18.6%	1.5	-6.4%	22.4%	0.5%
CCOCC(=O)N1CCc2ccccc21	6.5%	26.1%	1.3	0.0%	-8.7%[46.1 µM]	3.55µM*
Cn1c(=O)c2c(nc(N3CCCCCC3)n2CC(O)COc2ccccc2)n(C)c1=O (stereo not given)	8.8%	-14.4%	-0.2	3.3%	-0.2%[46.1 µM]	1.58µM*
Cc1ccc(SCC(=O)N(Cc2nc(-c3ccccc3)no2)C(C)C)cc1	-13.7%	14.3%	0.5	1.1%	-5.3%[46.1 µM]	25.1µM*
C=CCN1CCc2c(cc(O)c(O)c2Br)[C@@H](c2ccccc2)C1	7.5%	-14.5%	·	14.1µM*	-14.7%[46.1 µM]	-10.8%
Cc1ccc(S(=O)(=O)NCCN=C(CN2CCOCC2)NS(=O)(=O)c2ccc(C)cc2)cc1	6.5%	8.4%	-3.6	-1.4%	-7.5%[46.1 µM]	1.58µM*
COc1cccc(C2C(C#N)=C(N)OC3=C2C(=O)CC(c2ccco2)C3)c1OCc1ccc(F)cc1 (stereo not given)	19.9%	-2.0%	-4.0	-8.0%	-21.8%[46.1 µM]	-7.4%
CCN(CC)Cc1nc2c(c(=O)[nH]1)C1(CCCCC1)Cc1ccccc1-2	2.9%	6.4%	-3.4	-0.5%	9.7%[46.1 µM]	25.1µM*
CCOC(=O)N1CCN(Cc2nc3c(c(=O)[nH]c(=O)n3C)n2Cc2ccccc2C)CC1	-3.1%	23.1%	-0.4	1.5%	-7.4%[46.1 µM]	?
O=C(COc1ccc(Cl)cc1)NCCS(=O)(=O)N1CCN(c2ccccc2F)CC1	·	2.2%	3.2	·	·	·
[O-]/C(=C(\C(=S)NCCN1CCOCC1)[n+]1ccccc1)c1ccc(Cl)s1	34.4%	2.5%	0.4	2.3%	19.9%	10µM*
O=C(c1ccc(Br)o1)N1N=C(c2ccc(Cl)cc2)CC1c1ccco1 (stereo not given)	·	39.8µM*	·	·	·	·
Cc1ccc(F)c(CNC(=O)C2CCC(=O)N(CCCN3CCCC3=O)C2)c1F (stereo not given)	·	7.0%	·	·	·	·
SMILES	GoLoco inh red	Sfp inh	FBPA coupling cs	KDM4E inh	NPSR antag	ALDH1A1 inh
CN(C)CCCN=C(N)N	-39.3%[14.2 µM]	·	·	·	·	4.8%[13.5 µM]
Cc1cccc(CNc2ncncc2-c2cccc(C#N)c2)c1	1.9%	-0.5%	-0.2	?	·	3.3%
CCSc1nccc(-c2nn(-c3ccc(C)cc3)ccc2=O)n1	6.1%	7.2%	-0.1	?	5.0%[46.1 µM]	7.8%
COc1cccc(CN2CCN(Cc3cc(OC)c(OC)c(OC)c3)CC2)c1OC	·	-19.9%	0.5	·	·	·
CCN(CC)S(=O)(=O)c1ccc(C(=O)NCc2ccc(C)cc2)cc1	-1.0%	6.6%	2.3	-6.5%	-10.9%[46.1 µM]	10µM*
Cc1ccc(-c2nn(-c3ccccc3)cc2/C=C2\SC(=S)N(CC(=O)O)C2=O)cc1	9.3%	50.1µM*	8.5	8.0%	12.6µM*	·
Cc1cc(OCC(O)CN2CCCC2)cc(C)c1Cl (stereo not given)	·	11.8%	·	·	·	·
CC(C)N=c1scc(-c2cccs2)n1/N=C/c1ccc(O)c(O)c1O	9.2%	11.2µM*	-17.3	28.2µM*	?	?
COC(=O)c1c(NC(=O)CN2CCN(c3cccc(Cl)c3)CC2)sc(C)c1C	12.9%	4.8%	4.5	?	-25.0%	5.3%
CCCCC(CC)CNCC(CC)CCCC (stereo not given)	-5.2%	·	·	·	·	25.1µM*
Cc1c(C(=O)N(C)C2CCCCC2)sc2ncnc(N3CCN(c4ccccc4)CC3)c12	·	-5.5%	·	·	·	·
Cc1c(N=NC2=C(O)CCCC2=O)c(=O)n(-c2ccccc2)n1C	17.8µM*	14.1µM*	-14.9	-8.2%	1.9%	12.6µM*
COc1cccc(C(=O)Nc2ccc(C(=O)c3ccncc3)cc2)c1	·	-1.0%	-8.5	·	·	·
CCc1ccc(NC(=O)Cn2cnc3c(=O)n(C)c(=O)n(C)c32)cc1	-31.8%	10.8%	2.5	-11.7%	21.8%	0.9%
COc1cccc(-c2nc(CS(=O)(=O)CC(=O)NCCN3CCOCC3)c(C)o2)c1	·	10.3%	0.1	·	·	·
CN(CC(=O)Nc1ccccc1Cl)CC(=O)Nc1ccccc1[N+](=O)[O-]	-8.8%	8.6%	0.5	-16.0%	-8.3%	-7.5%
C#CCOCCOCCOCCNc1nc(N2CCN(C(=O)[C@H](CCCCN)n3cc([C@@H](N)C(C)CC)nn3)CC2)nc(N2CCN(C(=O)[C@H](CCCCN)n3cc([C@@H](N)CO)nn3)CC2)n1 (stereo not given in full)	3.8%	3.3%	4.8	20µM*	-25.3%	?
CCCCCCCCCCCCCCCC[N+](C)(C)CC	·	79.4µM*	·	·	·	·
COc1ccc(Cl)cc1NC(=S)NNC(=O)c1cccs1	2.0%	16.1%	-1.1	13.2%	26.4%	10µM*
CCc1nnc(NC(=O)CSc2nc(-c3ccc(F)cc3)cc(-c3ccccc3)c2C#N)s1	·	31.6µM*	3.0	-4.3%	7.94µM*	10µM*
COc1ccc(S(=O)(=O)Cc2ccc(C(=O)N3CCN(Cc4ccccc4)CC3)o2)cc1	-11.5%	7.5%	8.4	-9.3%	-8.2%[46.1 µM]	12.6µM*
COC(=O)c1c(NC(=O)Cc2ccccc2)sc2c1CC(C)(C)NC2(C)C	·	28.2µM*	0.5	·	·	·
COC(=O)c1ccc(C(=O)Nc2ccc(N)cc2N)cc1	22.0%	-28.9%	-34.0*	-29.1%	-25.6%[46.1 µM]	-5.8%
O=C(NCCNc1ccc([N+](=O)[O-])cc1)c1cccc(Br)c1	12.7%	?	-0.6	-5.7%	-3.5%	7.08µM*
CCc1ccc(CN2CCC(n3nccc3NC(=O)c3ccccc3)CC2)o1	·	1.6%	·	·	·	·
